Screening data (PubChem)
RecA intein inh: Mtb RecA intein splicing inhibitors, primary screen, biochemical, fluorescence, HTS; Protein RecA (Mycobacterium tuberculosis (strain ATCC 25618 / H37Rv)), P9WHJ3; cell-free RecA intein splicing; inhibition, % (concentration not given with the values); 290,000 tested, 0.75% active; AID 2221, 2009; in the data active = inhibition above about 30%;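 note: 0% = vehicle wells and 100% = reference inhibitor control wells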
Target sequence (P9WHJ3 whole entry, looked up): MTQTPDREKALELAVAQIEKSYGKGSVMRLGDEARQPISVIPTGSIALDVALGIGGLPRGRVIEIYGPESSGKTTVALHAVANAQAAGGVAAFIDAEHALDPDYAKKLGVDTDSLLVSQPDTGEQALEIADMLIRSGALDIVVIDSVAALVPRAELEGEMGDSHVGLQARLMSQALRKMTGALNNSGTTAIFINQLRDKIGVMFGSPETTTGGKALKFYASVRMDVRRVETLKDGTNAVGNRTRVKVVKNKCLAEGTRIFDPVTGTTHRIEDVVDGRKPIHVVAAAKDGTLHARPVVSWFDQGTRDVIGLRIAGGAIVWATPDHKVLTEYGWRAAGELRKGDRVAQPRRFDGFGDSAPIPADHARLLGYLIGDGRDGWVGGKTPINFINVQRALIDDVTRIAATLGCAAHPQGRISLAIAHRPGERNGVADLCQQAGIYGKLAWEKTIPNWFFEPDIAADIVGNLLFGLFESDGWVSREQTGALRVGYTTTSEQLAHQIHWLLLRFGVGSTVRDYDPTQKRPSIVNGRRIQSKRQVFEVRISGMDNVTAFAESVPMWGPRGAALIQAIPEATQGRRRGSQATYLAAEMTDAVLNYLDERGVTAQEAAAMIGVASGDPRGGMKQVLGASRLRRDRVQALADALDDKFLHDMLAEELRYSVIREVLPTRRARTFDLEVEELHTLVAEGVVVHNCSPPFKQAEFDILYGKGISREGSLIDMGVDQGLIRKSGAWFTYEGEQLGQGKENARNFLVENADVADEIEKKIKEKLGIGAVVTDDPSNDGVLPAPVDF
Mtb bLac sens: beta-lactam sensitization of Mtb H37Rv, H37Rv | 330,000 tested, 0.27% active | AID 434955, 2010 | M. tuberculosis H37Rv growth with meropenem, percent inhibition | inhibition, % at 25 µM; call rule not given here;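 note: growth measured after seven days incubation then overnight dye step; 0% = bacteria only wells and 100% = bacteria with antibiotic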
GDH-TPI counter: GDH-TPI coupling enzyme inhibitors, primary screen, artefact control for M. tuberculosis FBA inhibitor project, biochemical, absorbance, full deck. GDH-TPI coupled enzyme counterscreen, NADH absorbance. inhibition, % at 4.8 µM. 360,000 tested, 1.2% active;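 note: 0% = DMSO wells and 100% = wells lacking the enzyme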
FBA Mtb inh: Mtb FBA enzyme inhibitors, primary screen, biochemical, fluorescence, strain H37Rv. Fructose-bisphosphate aldolase (Mycobacterium tuberculosis (strain ATCC 25618 / H37Rv)), …. purified M. tuberculosis FBA, fluorescence read-out. inhibition, % at 1 µM. 360,000 tested, 2.3% active. AID 588726, 2011; in the data active = inhibition above about 27%;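 note: 0% = vehicle and 100% = reference inhibitor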
CCHF vOTU inh: CCHFV vOTU protease inhibitors, primary screen, biochemical, Pep-AMC substrate, fluorescence; AID 651958, 2012; Crimean-Congo hemorrhagic fever virus L polyprotein viral ovarian tumor (vOTU) protease …; inhibition, % at 11.5 µM; 370,000 tested, 0.55% active; note: 0% = vehicle wells with enzyme and 100% = no enzyme wells
Starred values were filed as active, the others as inactive. Shown are actives, neighbours in structure and some others; about 4.2% of the full set was active somewhere. Cut-off read from the data, not from the text of the source, unless noted: active = inhibition above about 30%; inactive = the rest.

`COc1ccc2c(COC(=O)c3cccc(S(=O)(=O)NCC(C)C)c3)cc(=O)oc2c1` gave RecA intein inh 3, Mtb bLac sens -7, GDH-TPI counter 0, FBA Mtb inh 42* and CCHF vOTU inh -2.
COC(=O)[C@]12C[C@H](CC(=O)N3CCSCC3)C(=O)N(CCc3ccc(OC)c(OC)c3)C1=C[C@H](C(C)(C)C)O[C@@H]2C was read as CCHF vOTU inh 5.
`CCOc1cc(CNCc2ccccc2)ccc1OCc1ccc(Cl)cc1` gave RecA intein inh 1, Mtb bLac sens 91, GDH-TPI counter 0, FBA Mtb inh 2 and CCHF vOTU inh 9.
For CCOc1ccc(N/N=C(/C#N)C(N)=O)cc1 the results were RecA intein inh 0, Mtb bLac sens 3, GDH-TPI counter 33*, FBA Mtb inh -4 and CCHF vOTU inh 9.
For CC(C)CN(CC(C)C)C(=O)c1cn(C(C)c2ccccc2)nn1 (configuration not stated) the results were CCHF vOTU inh 10.
`COc1cc(OC)c(-c2sc(Nc3ccccc3)n[n+]2-c2ccc(F)cc2)cc1OC` gave RecA intein inh -2, Mtb bLac sens -8, GDH-TPI counter 38*, FBA Mtb inh 9 and CCHF vOTU inh 14.
Screening Cc1c(OC(C(=O)O)c2ccccc2)ccc2c(-c3ccccc3)cc(=O)oc12 (configuration not stated) returned RecA intein inh 0, Mtb bLac sens -2, GDH-TPI counter 23, FBA Mtb inh 6 and CCHF vOTU inh 17.
CCCN1CCN(CCCNC(=O)c2cc3c(s2)-c2ccccc2OC3)CC1 was read as RecA intein inh -17, Mtb bLac sens 2, GDH-TPI counter 30, FBA Mtb inh active and CCHF vOTU inh -362.
Screening O=C(NCc1cccs1)c1cnc2sccn2c1=O returned RecA intein inh -1, Mtb bLac sens 2, GDH-TPI counter 45*, FBA Mtb inh 2 and CCHF vOTU inh 14.
For Cc1cc2c(cc1C)NC(c1cccnc1)C1=C(CC(C)(C)CC1=O)N2 (configuration not stated) the results were RecA intein inh -6, Mtb bLac sens -6, GDH-TPI counter 33*, FBA Mtb inh -2 and CCHF vOTU inh 12.
For CCc1ccccc1NC(=O)c1cc(-c2ccc(OC)cc2)on1 the results were RecA intein inh -1, Mtb bLac sens 5, GDH-TPI counter 1, FBA Mtb inh 0 and CCHF vOTU inh -10.
For O=C(NCc1ccccc1)[C@@H]1CCCN1C(=O)[C@H]1CCCN1C(=O)c1ccc(F)cc1 the results were CCHF vOTU inh 8.
`COC(=O)CNC(=O)c1ccc(=O)oc1` gave Mtb bLac sens -4, GDH-TPI counter 63*, FBA Mtb inh 9 and CCHF vOTU inh 10.
For O=C(NCCN1CCC(Cc2ccccc2)CC1)C1CCCN(S(=O)(=O)c2cccs2)C1 (configuration not stated) the results were CCHF vOTU inh -7.
Screening CCn1c(SCC(=O)Nc2nc(-c3ccc(C)cc3)cs2)nnc1-c1ccccc1 returned RecA intein inh 5, Mtb bLac sens -12, GDH-TPI counter 6, FBA Mtb inh 0 and CCHF vOTU inh 10.
Screening O=C1NC(=O)N(c2ccc(Cl)cc2)C(=O)/C1=C/c1coc2ccc(O)cc2c1=O returned RecA intein inh -5, Mtb bLac sens 10, GDH-TPI counter 22, FBA Mtb inh 0 and CCHF vOTU inh -4.
`CC(=O)OCC(=O)Nc1ccc(N=Nc2ccccc2)cc1` gave RecA intein inh 1, Mtb bLac sens 4, GDH-TPI counter 37*, FBA Mtb inh -9 and CCHF vOTU inh 24.
Screening CC1(C)CC(=O)C2=C(C1)Nc1ccccc1NC2c1cccnc1 (configuration not stated) returned RecA intein inh -3, Mtb bLac sens 5, GDH-TPI counter 37*, FBA Mtb inh 2 and CCHF vOTU inh 12.
C[C@H](O)[C@@H]1CN2CCc3c([nH]c4cccc(-c5ccccc5)c34)[C@@H]2C[C@@H]1N(C)C(=O)C1CCCCC1 was read as CCHF vOTU inh 7.
Screening CSc1nnc(-c2ccc(S(=O)(=O)N3CCOCC3)cc2)n1C returned RecA intein inh 3, Mtb bLac sens -5, GDH-TPI counter -4, FBA Mtb inh 23 and CCHF vOTU inh -4.
CCCc1c(-c2ccc(O)cc2)nn(-c2ccc(O)cc2)c1-c1ccc(O)cc1 was read as RecA intein inh 51*, Mtb bLac sens 1, GDH-TPI counter 1 and FBA Mtb inh 2.
